# Bioassay records deposited in PubChem by The Scripps Research Institute Molecular Screening Center.
# Compounds with a hit are over-represented: about 2.8% of the library has one in this group of screens.
# PAFAH2 inh = inhibitors of human PAFAH2; Q99487; recombinant PAFAH2, FP-rhodamine activity probe, fluorescence polarization; inhibition, % at 3.39 µM; 340,000 tested, 0.99% active;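 active = inhibition above the mean over all tested compounds plus 3 SD, cut at about 30% in these data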;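 also: inhibitors block probe labeling of enzyme so polarization drops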
# pPAFAH inh = inhibitors of human plasma PAF acetylhydrolase (pPAFAH) | inhibition, % at 3.39 µM | recombinant pPAFAH, FP-rhodamine probe fluorescence polarization | AID 463082 | 330,000 tested, 1.5% active | Q13093;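 active = inhibition above the mean inhibition across the screen plus 3 SD, cut at about 25% in these data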;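 also: inhibitors block binding of the rhodamine activity-based probe so polarization drops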
# Fam108B inh = counter-screen for RBBP9 inhibitors: inhibitors of mouse Fam108B; recombinant Fam108B, FP-Rh probe fluorescence polarization; inhibition, % at 9.51 µM; 300,000 tested, 0.33% active;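 active = inhibition above the screen mean inhibition plus 3 SD, computed separately per campaign, cut at about 18% in these data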;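 also: inhibitors lower polarization as less probe binds the enzyme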
# PAFAH1B2 inh = PAFAH1B2 (human) inhibition; 340,000 tested, 1.2% active; P68402; recombinant PAFAH1B2, FP-rhodamine activity probe, fluorescence polarization; inhibition, % at 3.39 µM;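 active = inhibition above the mean of all tested compounds plus 3 SD, cut at about 24% in these data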
# Target sequence (P68402 whole entry, looked up): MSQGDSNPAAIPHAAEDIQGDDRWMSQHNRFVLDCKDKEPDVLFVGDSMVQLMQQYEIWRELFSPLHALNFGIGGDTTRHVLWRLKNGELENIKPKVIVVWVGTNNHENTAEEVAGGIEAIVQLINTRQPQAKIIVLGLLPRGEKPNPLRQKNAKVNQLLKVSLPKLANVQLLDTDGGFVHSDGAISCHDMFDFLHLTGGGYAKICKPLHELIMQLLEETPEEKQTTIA
# PME-1 primary = PME-1 (human) inhibition | recombinant PME-1, FP-Rh probe fluorescence polarization | inhibition, % at 5.9 µM | AID 2130 | 320,000 tested, 0.53% active | Q9Y570;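 active = inhibition above the campaign mean of all compounds plus 3 SD, cut at about 26% in these data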;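 also: competitive labeling of PME-1 active site by serine hydrolase directed probe; inhibitors block probe labeling so polarization falls and inhibition rises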
# Target sequence (Q9Y570 whole entry, looked up): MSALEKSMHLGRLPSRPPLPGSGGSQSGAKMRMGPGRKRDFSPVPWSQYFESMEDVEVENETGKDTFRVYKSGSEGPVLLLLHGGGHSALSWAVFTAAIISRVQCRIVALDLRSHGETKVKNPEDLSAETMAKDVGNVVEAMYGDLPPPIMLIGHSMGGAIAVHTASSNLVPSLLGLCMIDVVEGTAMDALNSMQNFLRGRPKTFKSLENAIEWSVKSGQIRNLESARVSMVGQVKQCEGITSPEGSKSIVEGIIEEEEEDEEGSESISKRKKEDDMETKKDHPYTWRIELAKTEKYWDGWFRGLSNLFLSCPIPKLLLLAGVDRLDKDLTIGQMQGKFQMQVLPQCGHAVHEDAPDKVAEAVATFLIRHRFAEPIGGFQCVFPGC
# PAFAH1B3 FP inh = PAFAH1B3 (human) inhibition. Q15102. recombinant PAFAH1B3, FP-rhodamine probe, fluorescence polarization. inhibition, % at 3.39 µM. 340,000 tested, 0.28% active;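 active = inhibition above the screen-wide average of all tested compounds plus 3 SD, cut at about 25% in these data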
# PAFAH2 confirm = confirmation of human PAFAH2 inhibitors. shares compounds with PAFAH2 inh. recombinant PAFAH2, FP-rhodamine activity probe, fluorescence polarization. inhibition, % at 3.39 µM. 2,300 tested, 65% active;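 active = mean inhibition over three repeats above a set limit taken from the earlier primary screen, cut at about 30% in these data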;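 also: inhibitor blocks binding of rhodamine activity probe so polarization falls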
# Hits are given with their value; . = inactive; / = no result shown.
SMILES,PAFAH2 inh,pPAFAH inh,Fam108B inh,PAFAH1B2 inh,PME-1 primary,PAFAH1B3 FP inh,PAFAH2 confirm
CCOc1ncccc1C(=O)OCC(=O)Nc1cc(S(=O)(=O)N2CCOCC2)ccc1Cl,44.0,.,.,.,.,.,38.5
CCC(C)Sc1nnc(NC(=O)c2ccco2)s1 (configuration not stated),.,.,.,.,.,.,/
O=C(COC(=O)c1cccs1)Nc1ccccc1C(F)(F)F,77,.,.,.,.,.,54
O=C(COC(=O)C1CC2C=CC1C2)NCc1ccccc1Cl (configuration not stated),45,.,.,.,.,.,44
COc1ccc(CNC(=O)C(=O)NCC2CCCN2S(=O)(=O)c2cccs2)cc1 (configuration not stated),.,.,.,.,.,.,/
CC(C)CC(NC(=O)OC(C)(C)C)C(=O)NC(C(=O)N1CCCC1C(N)=O)C(C)C (configuration not stated),.,.,.,.,.,.,/
O=C(COC(=O)/C=C/c1cccc(Cl)c1)NC1CC1,31.5,.,/,.,.,.,.
CC(C)CCNC(=O)c1ccc2nc[nH]c2c1,.,.,.,.,.,.,/
O=C(CCS(=O)(=O)Cc1ccccc1)N1CCN(c2ccccc2)CC1,.,.,.,.,.,.,/
CN(C)S(=O)(=O)c1cc(NC(=O)COC(=O)/C=C/c2ccco2)ccc1Cl,58.2,.,.,.,.,.,70.3
Cc1ccc(SCc2cc(=O)n3ccsc3n2)c(C)c1,/,.,.,/,.,/,/
CCC(C)c1ccc(NC(=O)COC(=O)C2=COCCO2)cc1 (configuration not stated),69,.,.,.,.,.,58
Cc1sc2ncnc(SCC(=O)Nc3ncccc3O)c2c1C,65.6,.,/,.,.,.,52.9
COc1ccc(C2=CC3=C(Br)C(=O)C(C)(O)C(=O)C3=CO2)cc1 (configuration not stated),.,.,.,.,.,.,/
Cc1oc2c(c1C(=O)NC(Cc1c[nH]c3ccccc13)C(=O)O)CCCC2 (configuration not stated),39.2,.,.,.,.,.,.
Nc1[nH]n2c(=O)c3c(nc2c1N=Nc1ccc(Cl)cc1)CCCC3,40,.,.,.,.,.,.
COc1ccc(-c2nc(-c3ccccn3)ncc2S(C)(=O)=O)cc1,.,.,.,.,.,.,/
O=C(N/N=C/c1c[nH]c2ccccc12)c1ccccc1,.,.,.,.,.,.,/
COc1ccc(NS(=O)(=O)c2cccc(C(=O)NCC(c3ccco3)N3CCCC3)c2)cc1 (configuration not stated),.,.,.,.,.,.,/
CC1CCCC(NC(=O)COC(=O)c2cccc(NS(=O)(=O)/C=C/c3ccccc3)c2)C1C (configuration not stated),45.9,.,.,.,.,.,40.1
Cc1ccc(C)c(S(=O)(=O)Nc2ccc3oc(C)c(C(=O)O)c3c2)c1,37.6,.,.,.,.,.,.
Cn1c(=O)c2c(ncn2CC2OCCO2)n(C)c1=O,.,.,.,.,.,.,/
O=[N+]([O-])c1sccc1CS(=O)(=O)c1ccccc1,.,.,.,.,.,.,/
COc1cc(/C=C/C(=O)OCC(=O)N2CCCc3ccccc32)ccc1OCC#N,40.2,.,/,.,.,.,.
O=C(/C=C/c1ccccc1)COC(=O)c1ccccc1,.,/,/,.,/,.,/
SMILES,PAFAH2 inh,pPAFAH inh,Fam108B inh,PAFAH1B2 inh,PME-1 primary,PAFAH1B3 FP inh,PAFAH2 confirm
COc1ccc(/C=C/C(=O)OCC(=O)NCCC2=CCCCC2)cc1,64.7,.,.,.,.,.,53.2
O=C1OC(/C(=C\Nc2cc(Cl)ccc2O)[N+](=O)[O-])c2ccccc21 (configuration not stated),49.3,.,.,.,.,.,45.6
CC(=O)c1c(C)[nH]c(C(=O)Nc2ccc(F)cc2F)c1C,.,.,.,.,.,.,/
COc1cccc(S(=O)(=O)Nc2ccc(C(=O)N3CCCCCC3)cc2)c1,.,.,.,.,.,.,/
CN(c1ccc(C(=O)N/N=C/c2cccc([N+](=O)[O-])c2)cc1)S(=O)(=O)c1ccccc1,.,.,.,.,.,.,/
CC1(C(=O)N2CCN(C(=O)c3ccco3)CC2)CC1(Br)Br (configuration not stated),.,.,.,.,.,.,/
O=C(NN=Cc1cc(=O)[nH]c(=O)[nH]1)c1ccncc1,.,/,/,.,/,.,/
COc1cc(Cl)c(C)cc1NC(=O)COC(=O)C1CC1C (configuration not stated),.,.,/,.,/,.,/
Cc1ccc(C(=O)OCC(=O)NC(C)c2ccccc2)cc1C (configuration not stated),75,.,/,.,/,.,63
O=C(COC(=O)c1cccc(S(=O)(=O)N2CCOCC2)c1)Nc1ccc(Cl)cn1,63.6,.,/,.,.,.,47.0
CC1=C(C#N)C(=O)NC(=O)/C1=C\c1ccc(-c2cc(C)c(C)cc2[N+](=O)[O-])o1,32,/,/,.,/,.,.
CCCCNC(=O)COC(=O)c1ccc(SC)cc1OC,45.9,.,.,.,.,.,.
COc1cccc(/C=C/C(=O)OCC(=O)Nc2ccc(Cl)c(S(=O)(=O)N(C)C)c2)c1,67.5,.,.,.,.,.,69.2
O=C(NCCc1ccc(Cl)cc1)C1CC(=O)N(C2CCCC2)C1 (configuration not stated),103.8,.,.,.,.,.,.
CCCC(=O)Nn1cnc2c(c1=O)C1(CCCC1)Cc1ccccc1-2,.,.,.,.,.,.,/
O=C(COC(=O)c1cc(S(=O)(=O)N2CCOCC2)ccc1O)Nc1ccc2c(c1)OCO2,42.1,.,/,.,/,.,31.6
CC(C)(C)OC(=O)C[C@@H]1C/C=C\C[C@H](CC(=O)N[C@H](CO)Cc2ccccc2)C(=O)N[C@@H](Cc2c[nH]c3ccccc23)COC1=O,.,.,/,.,/,.,/
COc1ccc(CNC(=O)CCCn2c(SCC#N)nc3cc4c(cc3c2=O)OCO4)cc1,.,.,.,.,.,.,/
COC(=O)N/N=C/c1ccc(-c2ccc(Cl)cc2Cl)o1,.,.,.,.,.,.,/
O=C(CCNC(=O)c1ccccc1)Nc1ccc(S(=O)(=O)Nc2ncccn2)cc1,.,.,/,.,/,.,/
COc1ccc(NC2CC(=O)N(c3cccc([N+](=O)[O-])c3)C2=O)cc1 (configuration not stated),.,.,.,.,.,.,/
Cc1ccc(/C=C/C(=O)OCC(=O)NC(C)c2ccccc2)o1 (configuration not stated),54,.,/,.,.,.,38
COc1cccc(/C=C/C(=O)OCC(=O)Nc2cccc(S(=O)(=O)N(C)C)c2)c1,68.9,.,.,.,.,.,60.2
Cc1ccc(NC(=O)c2ccccc2NS(=O)(=O)c2ccc(Cl)s2)cc1,71,.,.,.,.,.,74
COc1cc(OC)cc(C(=O)OCC(=O)NC2CCCCCC2)c1,61,.,/,.,.,.,59
SMILES,PAFAH2 inh,pPAFAH inh,Fam108B inh,PAFAH1B2 inh,PME-1 primary,PAFAH1B3 FP inh,PAFAH2 confirm
COc1ccccc1CCNC(=O)C(=O)NCC1CCCN1S(=O)(=O)c1ccccc1 (configuration not stated),.,.,.,.,.,.,/
N/C(Cc1ccc([N+](=O)[O-])cc1)=N\OC(=O)c1ccc([N+](=O)[O-])cc1,.,.,.,.,.,.,/
NS(=O)(=O)c1ccc(N/N=C/c2ccccc2C(=O)O)c([N+](=O)[O-])c1,.,.,.,.,.,.,/
CNC(=S)NNC(=O)CSCc1c(Cl)cccc1Cl,/,.,.,/,.,/,/
CCCCC(=O)Nc1nc(C)c(-c2csc(Nc3cc(OC)ccc3OC)n2)s1,.,.,.,.,.,.,/
COc1ccc(C(=O)N/N=C/c2ccc3cccc(O)c3n2)cc1,35.4,.,.,.,.,.,.
